Integrin act MD: activators of alpha7 integrin expression for muscular dystrophy | alpha7betagal myoblasts, beta-gal FDG fluorescence, 48 h | Potency, µM (highest dose often 38.3 µM), for inactives: at the top dose activation, actives largely listed as activators | 0.064% of 350,000 active | AID 624291;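 further: potency means the concentration at half of the fitted maximal effect; 100% = response of the positive control SU9516; nearly all actives have a fitted effect of over 60% in size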
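Alpha7betagal+/- myoblasts (passage 13) were plated 16-24 hr, then exposed to compounds (1:260 dilution of DMSO stock) for 48 hours at 37C. After MPER lysis, β-galactosidase reporter activity was read as FDG fluorescence (ex 480/em 540) after 30 minutes.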
USP2a inh: inhibitors of human ubiquitin-specific protease USP2a. Potency, µM (series often up to 38.3 µM), without a hit: at the top dose activity change, negative = inhibition, usual class: inhibitors. USP2 core, Ub-CHOP2 coupled fluorogenic reporter, 485/531. O75604. 0.01% of 330,000 active. AID 463254;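 further: potency means the concentration at half of the fitted maximal effect; plate controls were DMSO wells for no effect and full inhibition by NEM control for full effect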
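Deubiquitinase activity read as fluorescence (485/531 nm) after Ub-CHOP2 cleavage activates the enterokinase reporter on its substrate; USP2 core 10nM, Ub-CHOP2 and substrate 25nM each, 30min compound preincubation then 60min RT; data normalized to NEM, curves fitted.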
IL-2 act: IL-2 activation. IL-2 activation reporter assay, cell-based qHTS; stimulated with anti-CD3/CD4/CD28 beads; in transgenic mouse T cells. activation, % (series mostly up to about 46 µM). 0.065% of 360,000 active; in the data active means activation above about 50%; inconclusive means mostly about 30% to 49%; further: 0% is about no effect
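Readout is EGFP and DsRed signal by fluorescent plate cytometry after 18 h at 37 degrees C. Transgenic mouse T cells (750/well) received compound for 60 min before bead stimulation (anti-CD3, anti-CD4, anti-CD28); memory T cells served as non-tolerant control.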
PKM2 activator: activators of human pyruvate kinase M2; purified PKM2, Kinase-Glo ATP luminescence, activation; response scale: 0% is enzyme alone, no compound; Potency, µM (titrated, usually from 57.5 µM), for inactives: at the highest dose activation, hits mostly activators; 0.34% of 260,000 active; P14618; further: potency means the concentration at half of the fitted maximal effect; on the % scale 0 is the no-effect control and ±100 the full control effect; nearly all actives have a fitted effect of over 55% in size
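Kinase-Glo luminescence reports ATP generated from ADP (0.1 mM) and PEP (0.5 mM) by purified hPK-M2 after 1 h at room temperature, pH 7.2 imidazole buffer; intermediate enzyme activity allows detecting inhibitors and activators.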
ClpP mod: qHTS Assay for Activators of ClpP. 1.9% of 340,000 active. AID 651965, 2013. ATP-dependent Clp protease proteolytic subunit (Bacillus subtilis (strain 168)), P80244. purified B. subtilis ClpP, FRET peptide cleavage, 20 min. Potency, µM (doses to about 57.5 µM), without a hit: at the highest dose activity change, negative = active; active means well fitted falling curve with a large enough effect; inconclusive means small, poorly fitted or top-dose-only effect; inactive means no such curve, though single readings can be large or run the other way; further: potency means the concentration at half of the fitted maximal effect; the source files actives as falling curves though it sought activators and does not explain the sign; nearly all actives have a fitted effect of over 65% in size
Target sequence (P80244 whole entry, looked up): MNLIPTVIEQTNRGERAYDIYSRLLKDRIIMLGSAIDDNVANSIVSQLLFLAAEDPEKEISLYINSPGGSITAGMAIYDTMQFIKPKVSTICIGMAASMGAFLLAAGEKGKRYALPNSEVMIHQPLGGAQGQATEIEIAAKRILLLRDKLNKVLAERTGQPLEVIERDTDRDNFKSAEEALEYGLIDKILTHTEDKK
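Purified B. subtilis ClpP, 10 microg/mL final in Tris/HCl pH8 with KCl, BSA, glycerol and Tween-20, cleaved an Abz/nitrotyrosine-quenched decapeptide. Fluorescence (ex 320, em 430) was read at 0 and 20 min at room temperature. Delta was normalized to 5.8 microM ADEP and DMSO/no-enzyme controls.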
Pin1 inh: blocks the human prolyl isomerase Pin1; Pin1 FP peptide displacement, HiFluor488, 10 min; 0.009% of 390,000 active; AID 504891; Q13526; Potency, µM (doses to about 115 µM), for the others: at the top dose activity, negative = inhibition, hits mostly inhibitors; active means well fitted inhibition curve with a large enough effect in the polarisation, with a control signal flat, not every such curve was filed as active; inconclusive means small, poorly fitted or top-dose-only effect, or effect the other way, or a change in a side signal; inactive means no such curve, though single readings can be large or run the other way; the % refers to the polarisation; further: potency means the concentration at half of the fitted maximal effect; on the % scale 0 is the no-effect control and ±100 the full control effect
Target sequence (Q13526 whole entry, looked up): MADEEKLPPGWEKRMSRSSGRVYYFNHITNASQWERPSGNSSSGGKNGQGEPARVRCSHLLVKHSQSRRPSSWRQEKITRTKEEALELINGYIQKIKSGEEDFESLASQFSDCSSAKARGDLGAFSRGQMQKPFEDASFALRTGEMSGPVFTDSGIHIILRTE
Active calls of the source: *. Shown are actives, neighbours in structure and some others; about 1.9% of the full set was active somewhere. Unless noted, the call rests on the fitted dose curve; in most records, active means well fitted curve in the direction sought with a large enough effect; inconclusive means small, poorly fitted or top-dose-only effect, or another doubt; inactive means no such curve, though single readings can be large; an effect the other way counts as inactive or inconclusive.

CC1(C)CC(=O)c2cc(-c3nc(-c4ccc(F)cc4)cs3)c(=O)[nH]c2C1 was read as ClpP mod -9.7% and Pin1 inh 21.0%.
Screening Cc1ccc(S(=O)(=O)NCc2ccc(C(=O)N3CCc4ccccc4C3)cc2)cc1 returned Integrin act MD -10.6%, USP2a inh 1.1%, IL-2 act 10.8, PKM2 activator -2.8%, ClpP mod 28.2µM* and Pin1 inh 51.7%.
For CC(C)CN1CC(Br)C(=O)NC1=O (stereo not given) the results were Integrin act MD -25.9%, IL-2 act 0.3 and Pin1 inh -5.2%.
Screening Cc1ccc(-n2nc(CO)c(C(=O)NCCCc3ccccc3)n2)cc1C returned ClpP mod 31.6µM* and Pin1 inh 8.8%.
For Cc1cc(=O)[nH]c2ccc(O)cc12 the results were ClpP mod 4.1%.
COc1ccc([S+](=O)([O-])N2CCN([S+](=O)([O-])c3ccc4c(c3)OCCO4)CC2)c(OC)c1 was read as Pin1 inh 23.2%.
CSc1ccc(Cl)c(C(=O)OCC(=O)Nc2ccccc2OC(F)F)c1 was read as Integrin act MD 25.4%, USP2a inh -15.3%, IL-2 act -3.9, PKM2 activator 2.0%, ClpP mod 28.2µM* and Pin1 inh 1.4%.
For CC(C)CCNC(=O)C(c1cccnc1)N(Cc1ccccc1)C(=O)Cn1nnc2ccccc21 (stereo not given) the results were Integrin act MD 6.2%, IL-2 act 1.1, ClpP mod -10.6% and Pin1 inh 2.3%.
`O=C1C=CC(=O)N1c1cccc(-c2ccccc2)c1` gave Integrin act MD -37.7%, USP2a inh -0.3%, IL-2 act -0.3, PKM2 activator 3.16µM*, ClpP mod 0.0% and Pin1 inh 57.0%.
C=CCn1c(SCC#N)nc2ccc(Cl)cc2c1=O was read as ClpP mod -6.9% and Pin1 inh 13.7%.
O=C1CN(S(=O)(=O)c2ccccc2)CCN1S(=O)(=O)c1ccccc1 was read as Integrin act MD 19.7%, USP2a inh 0.0%, IL-2 act -2.5, PKM2 activator 4.47µM*, ClpP mod -1.7% and Pin1 inh 2.8%.
`CC(C)(C)c1ccc(C(=O)NCC(=O)OC(C(=O)Nc2cc(C(F)(F)F)ccc2Cl)c2ccccc2)cc1` (stereo not given) gave Pin1 inh 0.1%.
O=C(CCc1ccc(S(=O)(=O)NCc2ccccc2)cc1)NCc1cccnc1 was read as Integrin act MD 18.2%, USP2a inh -5.1%, IL-2 act 0.0, PKM2 activator -2.1%, ClpP mod 14.1µM* and Pin1 inh -11.6%.
For Cc1cccc(C)c1NC(=O)CSc1nc(C)c(CC(=O)c2ccc(Br)cc2)c(C)c1C#N the results were Integrin act MD 19.2%, USP2a inh 1.1%, IL-2 act -0.5, PKM2 activator -5.4%, ClpP mod 28.2µM* and Pin1 inh 2.8%.
For CCNc1ccc(C(=O)O)cc1N the results were Integrin act MD 11.4%, USP2a inh 0.6%, IL-2 act 2.5, PKM2 activator 0.9%, ClpP mod 25.1µM* and Pin1 inh inconclusive.
COc1ccc(C2CC(c3ccccc3)Oc3cc(OC)ccc32)cc1 (stereo not given) was read as Pin1 inh 5.3%.

Screening results: PubChem, National Center for Advancing Translational Sciences (NCATS)
